The sample as a whole holds a higher share of the strongest signals than the screen did.
Key:
Assay in all cases: glycan array binding signal (z-score within array); higher = stronger binding
Details in all cases: glycan notation: IUPAC condensed, linker removed
[1] = target: Fuc(a1-2)Gal(b1-4)GlcNAc(b1-3)Gal(b1-4)GlcNAc(b1-3)Gal(b1-4)GlcNAc
In short: (§1)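 Columns mapping to the same glycan were averaged after glycan names were converted to IUPAC-condensed notation. The data come from 3228 arrays in the Consortium for Functional Glycomics database, limited to those with an available protein sequence. Binding is reported as a within-array Z-score averaged across arrays of one protein sequence and across linkers.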

[2] = target: Fuc(a1-2)Gal6S(b1-4)GlcNAc
In short: as §1

[3] = target: Fuc(a1-3)[Gal3S(b1-4)]Glc6S
In short: as §1

[4] = target: Fuc(a1-3)[Gal3S(b1-4)]GlcNAc6S
In short: as §1

[5] = target: Fuc(a1-3)[GalNAc(b1-4)]GlcNAc
In short: as §1

[6] = target: Gal(b1-4)GlcNAc(b1-3)[Gal(b1-4)GlcNAc(b1-6)]GalNAc
In short: as §1

[7] = target: Gal3S(b1-3)[Fuc(a1-4)]GlcNAc
In short: as §1

[8] = target: Gal3S(b1-4)Glc
In short: as §1

[9] = target: Gal3S6S(b1-4)GlcNAc6S
In short: as §1

[10] = target: GalNAc(b1-3)Gal
In short: as §1

[11] = target: GlcNAc(b1-4)Gal(b1-4)GlcNAc
In short: as §1

[12] = target: Neu5Ac(a2-3)Gal(b1-4)[Fuc(a1-3)]GlcNAc6S
In short: as §1

[13] = target: Neu5Ac(a2-3)[GalNAc(b1-4)]Gal(b1-4)GlcNAc
In short: as §1

[14] = target: Neu5Ac(a2-6)Gal(b1-4)Glc
In short: as §1

[15] = target: Neu5Ac(a2-6)Gal(b1-4)GlcNAc(b1-3)Gal(b1-4)[Fuc(a1-3)]GlcNAc(b1-3)Gal(b1-4)[Fuc(a1-3)]GlcNAc
In short: as §1

[16] = target: Neu5Ac(a2-8)Neu5Ac(a2-8)Neu5Ac
In short: as §1

[17] = target: Neu5Ac(a2-8)Neu5Ac(a2-8)Neu5Ac(a2-3)[GalNAc(b1-4)]Gal(b1-4)Glc
In short: as §1

[18] = target: Neu5Ac(b2-6)GalNAc
In short: as §1

[19] = target: Fuc(a1-2)[GalNAc(a1-3)]Gal
In short: as §1

[20] = target: Gal(a1-3)[Gal(a1-4)]Gal(b1-4)GlcNAc
In short: as §1

[21] = target: Gal(b1-4)GalNAc(a1-3)[Fuc(a1-2)]Gal(b1-4)GlcNAc
In short: as §1

[22] = target: Gal3S(b1-3)GalNAc
In short: as §1

[23] = target: Gal3S(b1-4)GlcNAc
In short: as §1

[24] = target: Gal4S(b1-4)GlcNAc
In short: as §1

[25] = target: GlcNAc(b1-4)GlcNAc(b1-4)GlcNAc
In short: as §1

[26] = target: Man(a1-2)Man(a1-6)[Man(a1-3)]Man(a1-6)[Man(a1-2)Man(a1-2)Man(a1-3)]Man(b1-4)GlcNAc(b1-4)GlcNAc
In short: as §1

[27] = target: Neu5Ac(a2-8)Neu5Ac(a2-3)[GalNAc(b1-4)]Gal(b1-4)Glc
In short: as §1

[28] = target: Neu5Ac(a2-8)Neu5Ac(a2-8)Neu5Ac(a2-3)Gal(b1-4)Glc
In short: as §1

[29] = target: Neu5Gc(a2-3)Gal(b1-4)Glc
In short: as §1

B1: L-Selectin (Mus musculus), P18337 (protein)
chain: MVFPWRCEGTYWGSRNILKLWVWTLLCCDFLIHHGTHCWTYHYSEKPMNWENARKFCKQNYTDLVAIQNKREIEYLENTLPKSPYYYWIGIRKIGKMWTWVGTNKTLTKEAENWGAGEPNNKKSKEDCVEIYIKRERDSGKWNDDACHKRKAALCYTASCQPGSCNGRGECVETINNHTCICDAGYYGPQCQYVVQCEPLEAPELGTMDCIHPLGNFSFQSKCAFNCSEGRELLGTAETQCGASGNWSSPEPICQVVQCEPLEAPELGTMDCIHPLGNFSFQSKCAFNCSEGRELLGTAETQCGASGNWSSPEPICQETNRSFSKIKEGDYNPLFIPVAVMVTAFSGLAFLIWLARRLKKGKKSQERMDDPY
**Q.** Which “glycan array binding signal (z-score)” value [1] does the source give for B1 here?
**A.** The value was -0.485.

**Q.** And the “glycan array binding signal (z-score)” value [2]?
**A.** Its value is -0.072.

**Q.** What about the “glycan array binding signal (z-score)” value [3] of the same binder?
**A.** The value was 3.99.

**Q.** What about the “glycan array binding signal (z-score)” value [4] of the same binder?
**A.** The value was 4.9.

**Q.** What about the “glycan array binding signal (z-score)” value [5] of the same binder?
**A.** Its value is -0.454.

**Q.** What about the “glycan array binding signal (z-score)” value [6] of the same binder?
**A.** Its value is -0.393.

**Q.** And the “glycan array binding signal (z-score)” value [7]?
**A.** Its value is 3.61.

**Q.** What about the “glycan array binding signal (z-score)” value [8] of the same binder?
**A.** The value was 0.558.

**Q.** And the “glycan array binding signal (z-score)” value [9]?
**A.** The value was 4.38.

**Q.** What about the “glycan array binding signal (z-score)” value [10] of the same binder?
**A.** Its value is -0.436.

**Q.** What about the “glycan array binding signal (z-score)” value [11] of the same binder?
**A.** Its value is -0.044.

**Q.** What about the “glycan array binding signal (z-score)” value [12] of the same binder?
**A.** Its value is 8.82.

**Q.** What about the “glycan array binding signal (z-score)” value [13] of the same binder?
**A.** Its value is -0.282.

**Q.** What about the “glycan array binding signal (z-score)” value [14] of the same binder?
**A.** Its value is -0.214.

**Q.** And the “glycan array binding signal (z-score)” value [15]?
**A.** The value was -0.252.

**Q.** What about the “glycan array binding signal (z-score)” value [16] of the same binder?
**A.** Its value is -0.493.

**Q.** And the “glycan array binding signal (z-score)” value [17]?
**A.** Its value is -0.235.

**Q.** What about the “glycan array binding signal (z-score)” value [18] of the same binder?
**A.** Its value is -0.495.

B2: RegIIIgamma (Mus musculus), O09049 (protein)
chain: MLPRITITIMSWMLLSCLMLLSQVQGEVAKKDAPSSRSSCPKGSRAYGSYCYALFSVSKNWYDADMACQKRPSGHLVSVLSGAEASFLSSMIKSSGNSGQYVWIGLHDPTLGYEPNRGGWEWSNADVMNYINWETNPSSSSGNHCGTLSRASGFLKWRENYCNLELPYVCKFKA
**Q.** How did the “glycan array binding signal (z-score)” value [1] turn out when B2 was run?
**A.** The value was 0.632.

**Q.** What about the “glycan array binding signal (z-score)” value [19] of the same binder?
**A.** The value was -0.258.

**Q.** And the “glycan array binding signal (z-score)” value [20]?
**A.** The value was 0.491.

**Q.** And the “glycan array binding signal (z-score)” value [21]?
**A.** The value was -0.228.

**Q.** And the “glycan array binding signal (z-score)” value [22]?
**A.** The value was -0.134.

**Q.** And the “glycan array binding signal (z-score)” value [23]?
**A.** The value was -0.128.

**Q.** What about the “glycan array binding signal (z-score)” value [24] of the same binder?
**A.** The value was 1.17.

**Q.** What about the “glycan array binding signal (z-score)” value [25] of the same binder?
**A.** The value was -0.185.

**Q.** And the “glycan array binding signal (z-score)” value [26]?
**A.** The value was -0.06.

**Q.** What about the “glycan array binding signal (z-score)” value [27] of the same binder?
**A.** The value was -0.133.

**Q.** What about the “glycan array binding signal (z-score)” value [28] of the same binder?
**A.** Its value is -0.163.

**Q.** What about the “glycan array binding signal (z-score)” value [29] of the same binder?
**A.** Its value is -0.148.

From the supplement of paper PMC8728848
